Screening results as filed in PubChem.
D1 antag = blocks dopamine activation of the human D1 receptor | AID 504652 | P21728 | HEK293 TREx D1 cells, calcium flux, dopamine EC80; stronger effect = lower value | activity change, negative = inhibition, % at 10 µM | 360,000 tested, 3.2% active; in the data active means activity change below about -30%
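Calcium flux readout: force-coupled, inducible Hek293 Trex D1 line, cells induced overnight at 30 C with tetracycline, dye-loaded 30–90 min at RT. Antagonism scored against EC80 dopamine challenge given 180 s after compound.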
TRHR agonist = activates the human TRH receptor | P34981 | TRHR cells, calcium flux fluo-8, FDSS agonist mode | activation, % at 2 µM | 360,000 tested, 0.18% active
Target sequence (P34981 whole entry, looked up): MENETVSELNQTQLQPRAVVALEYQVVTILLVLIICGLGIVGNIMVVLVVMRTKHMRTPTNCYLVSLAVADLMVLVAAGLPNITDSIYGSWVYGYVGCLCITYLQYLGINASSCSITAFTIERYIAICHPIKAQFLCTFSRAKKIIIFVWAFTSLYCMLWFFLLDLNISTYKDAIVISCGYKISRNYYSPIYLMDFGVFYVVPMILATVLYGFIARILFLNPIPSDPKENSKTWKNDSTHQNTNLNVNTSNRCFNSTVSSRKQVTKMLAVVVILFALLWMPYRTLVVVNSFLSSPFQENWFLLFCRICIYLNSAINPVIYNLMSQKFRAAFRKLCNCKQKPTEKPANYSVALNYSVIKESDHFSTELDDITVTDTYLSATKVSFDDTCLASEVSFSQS
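Agonist-mode FDSS calcium read (Ex 480/Em 530, 1 s cycles) in 1536-well TRHR cells with fluo-8 dye, after 10-cycle baseline and 23 nL compound addition; TRH at EC20 (10 nM final) added afterwards for the enhancer phase.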
D1 PAM = enhances dopamine response at the human D1 receptor; HEK293 TREx D1 cells, calcium flux, dopamine EC20 potentiation; potentiation, % at 10 µM; 360,000 tested, 0.036% active; AID 504651; in the data active means potentiation above about 30%
Epigenetic reg = derepresses silenced GFP reporter in murine cells. murine LDR cells, GFP reporter derepression, 30 h. Potency, µM (top dose mostly 53.9 µM), actives largely listed as activators. 280,000 tested, 0.2% active; active means well fitted activation curve with a large enough effect; further: nearly all actives have a fitted effect of over 60% in size
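Reporter derepression read as number of fluorescent GFP-positive objects, 20-120 um in size, counted by laser-scanning cytometer. Mouse LDR line with an epigenetically silenced CMV-GFP locus; compound incubation 30 h, 37 C.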
TRHR PAM = allosteric enhancers of human TRH receptor | P34981 | TRHR cells, fluo-8 calcium fluorescence, EC20 TRH enhancement | enhancement, % at 2 µM | 360,000 tested, 0.66% active | AID 493056; in the data active means enhancement above about 30%
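TRHR-expressing cells loaded with fluo-8 calcium dye were read kinetically (ex 480/em 530) during compound addition, then stimulated with an EC20 of TRH (10 nM final). Enhancement of the Gq-mediated intracellular calcium response was scored.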
D1 agonist = human D1 receptor agonism | P21728 | HEK293 T-REx D1 cells, calcium flux, agonist mode | activation, % at 2 µM | 360,000 tested, 1% active | AID 504660
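Inducible HEK293 T-REx D1 cells, force-coupled to calcium signalling, were plated at 4000 cells/well with tetracycline and held overnight at 30 C. After no-wash calcium dye loading, compound-evoked calcium rise over 180 s flagged agonists.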
A number is an active result; . = inactive; ? = inconclusive; / = not tested or not shown; ! = not confirmed by another sample. Shown are actives, neighbours in structure and some others; about 4.6% of the full set was active somewhere. Unless noted, no stated cut-off is given here; in the data, active means activation above about 30%; inactive means the rest.

SMILES	D1 antag	TRHR agonist	D1 PAM	Epigenetic reg	TRHR PAM	D1 agonist
CCOC(=O)N1CCC(NC(=O)c2ccc3c(c2)N(Cc2cc(C)ccc2C)C(=O)c2ccccc2S3(=O)=O)CC1	.	.	.	.	.	.
Cc1cc(NC(=O)c2ccc(-c3ccccc3F)o2)no1	.	.	.	.	36.5	.
O=C(NCc1nnc(SCC(=O)N2CCC(Cc3ccccc3)CC2)o1)c1ccccc1F	.	.	.	.	.	33
CCN(CC)c1ccc(NC(=O)c2cc(S(=O)(=O)N3CCc4ccccc43)cn2C)c(C)c1	-33.5	.	.	.	.	.
CC(=O)Oc1ccc2c(c1)CCC1C2CC[C@]2(C)C(OC(C)=O)CCC12 (some centres undefined)	/	/	/	.	/	/
CCOC(=O)c1sc(NC(=O)c2nc3nc(C)cc(C(F)F)n3n2)c(C(=O)OC(C)C)c1C	.	.	.	.	.	.
COCCCNC(=O)c1cnn(-c2ccccc2Cl)c1C1CCN(C(=O)OC(C)(C)C)CC1	.	.	.	.	.	.
Cc1c(Cl)cccc1NC(=S)NCc1ccccc1Cl	.	.	.	.	.	.
Cc1ccc(NC(=O)N2CC=C(c3c[nH]c4ccccc34)CC2)cc1Cl	.	.	.	?	.	.
CC(=O)OCC(=O)[C@]1(O)C(OC(C)=O)CC2C3CCC4=CC(=O)C=C[C@@]4(C)[C@]3(F)C(O)C[C@]21C (some centres undefined)	/	/	/	.	/	/
COc1ccc(OC)c(/C=C2/Sc3ccccc3C2=O)c1	.	65.8	.	.	.	311.9
O=C(Nc1cccc(Cl)c1)Nc1cccc(Cl)c1	-49.4	.	.	.	.	.
CC(=O)c1ccc(NC(=O)c2cc(C3CC3)nc3c2c(C)nn3-c2ccc(C)cc2)cc1	.	.	.	.	.	.
OCCNCc1c(OCc2ccc(Cl)cc2)ccc2ccccc12	-38	.	.	/	.	160
CCc1ccc(S(=O)(=O)c2nnn3c2nc(NC(C)C)c2sccc23)cc1	-32.7	.	.	.	.	.
O=C(Nc1ccccc1OCc1cc(=O)n2ccccc2n1)c1ccccc1F	.	.	.	.	.	.
CCOC(=O)Cc1csc(NC(=O)c2cccc([N+](=O)[O-])c2)n1	-31	.	.	/	.	.
CN(C)CCCNc1cc(N2CCN(C3CCCCC3)CC2)c2noc3c2c1C(=O)c1ccccc1-3	.	.	.	.	.	.
CCN(CC)CCCC(C)Nc1c2ccc(Cl)cc2nc2ccc(OC)cc12 (centres undefined)	.	.	.	3.2µM	.	.
O=C(O)Cn1c2ccccc2c2n[nH]c(=S)nc21	-33.3	.	.	/	.	.
Cc1ccc(C)c(Oc2ccc(S(=O)(=O)N3CCN(C)CC3)cn2)c1	.	.	.	/	.	.
COc1cccc(NC(=O)C2CCN(S(=O)(=O)c3cccc4nonc34)CC2)c1	.	.	.	.	.	.
Cc1cc(C)nc(/N=C(\N)Nc2ccc(C(C)C)cc2)n1	.	.	.	.	.	35
CCn1c(=O)cc(N2CCC3(CC2)OCCO3)[nH]c1=O	-60	.	.	.	.	.
O=c1[nH]c2ccc(NCc3ccccc3F)cc2[nH]1	.	.	.	?	.	.
SMILES	D1 antag	TRHR agonist	D1 PAM	Epigenetic reg	TRHR PAM	D1 agonist
COC(=O)CSc1nc2sc3c(c2c(=O)n1-c1ccc(C)cc1)CC(C(C)C)OC3 (centres undefined)	.	.	.	.	.	.
CCOc1ccccc1NC(=O)N1CCc2c(sc3c2CCCC3)C1c1ccccc1 (centres undefined)	.	.	.	.	.	.
CCc1ccc(CNC(=O)Cn2nc(C)c3nn(-c4ccc(Cl)cc4)c(C)c3c2=O)cc1	.	.	.	.	.	.
COc1ccc(NC(=O)c2ccc(-c3ccc(-c4noc(C)n4)cc3C)cc2)cc1OCCN(C)C	/	/	/	.	/	/
O=C(Oc1ccc(-c2ccccc2)cc1)N1CCOCC1	-32.1	.	.	.	.	.
O=C(NCCCNc1ccc(C(F)(F)F)cc1[N+](=O)[O-])c1ccc(F)cc1	.	.	.	18µM	.	.
CC1=Nc2ccccc2/C1=C/c1nc(-c2ccc(C)s2)oc1O	.	.	.	.	.	73
Cc1ccccc1N1C(=O)c2cccc([N+](=O)[O-])c2C1=O	.	.	.	.	.	.
O=C(COC(=O)C12CC3CC(CC(O)(C3)C1)C2)NCc1ccco1	.	.	.	/	.	.
Cn1nnnc1Sc1ncnc2scc(-c3cccc(N)c3)c12	.	.	.	/	.	.
COc1ccc(-c2cn3cccc(C)c3n2)cc1F	-37.5	.	.	.	.	.
Cc1c(Cl)cccc1NC(=O)C(=O)NCCc1csc(-c2ccc(C(F)(F)F)cc2)n1	.	.	.	.	.	.
O=C(CSc1n[nH]c(-c2cccs2)n1)N1CCN(S(=O)(=O)c2ccccc2)CC1	-59.4	.	.	.	.	.
CCOC(=O)c1ccc(NC(=S)N2CCSC2c2ccc(OC)cc2)cc1 (centres undefined)	.	.	.	.	.	40.3
CC(C)CNC(=O)N1[C@H](c2cccs2)[C@@H](C)C(=O)[C@@H](C)[C@@H]1c1cccs1	.	.	.	.	.	.
Cc1ccc2occ(CC(=O)Nc3ccc(Cl)c(C(F)(F)F)c3)c2c1	-31.5	.	.	.	.	.
COc1ccc(NC(=O)CN2C(=O)c3cccnc3Sc3ccccc32)cc1OC	.	.	.	.	.	.
O=C(NC1=NCCS1)c1cccc(S(=O)(=O)N2CCOCC2)c1	.	.	.	/	32	.
COc1ccc(NC(=O)C2CCCN(S(=O)(=O)c3c(C)[nH]c(=O)[nH]c3=O)C2)cc1 (centres undefined)	-31!	.	.	.	.	.
COC(=O)c1scc(-c2ccc(C)cc2)c1S(=O)(=O)N1CCN(c2ccc(C)cc2C)CC1	.	.	.	.	.	.
CCOC(=O)Cn1c(=O)oc2cc(S(=O)(=O)N3CCN(c4ccc(C(C)=O)cc4)CC3)ccc21	-42.7	.	.	?	.	.
CCOc1cc(Cl)c(S(=O)(=O)n2ccnc2)cc1Cl	.	.	.	.	.	.
